# Mcl-1 Bim block: inhibitors of Bim-Mcl-1 interaction, human. Bead-based flow cytometry, Bim peptide-Mcl-1 binding. actives 0.1% (n = 190,000). AID 1009. inhibition, % at 10 µM. Q07820; in the data active = inhibition above about 40%;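 note: 0% = no compound tracer wells and 100% = peptide blocker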
# 14-3-3 Bad inh: disrupts binding of bovine 14-3-3 zeta to phospho-Bad peptide | P63103 | AID 781 | TR-FRET 14-3-3zeta/Dy647-pBad peptide displacement, 1 h | inhibition, % at 21.7 µM | actives 0.71% (n = 220,000);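 active = inhibition above about 70%, limit read from the data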;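 note: 0% = full 14-3-3 plus peptide FRET controls and 100% = background without 14-3-3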
# Target sequence (P63103 whole entry, looked up): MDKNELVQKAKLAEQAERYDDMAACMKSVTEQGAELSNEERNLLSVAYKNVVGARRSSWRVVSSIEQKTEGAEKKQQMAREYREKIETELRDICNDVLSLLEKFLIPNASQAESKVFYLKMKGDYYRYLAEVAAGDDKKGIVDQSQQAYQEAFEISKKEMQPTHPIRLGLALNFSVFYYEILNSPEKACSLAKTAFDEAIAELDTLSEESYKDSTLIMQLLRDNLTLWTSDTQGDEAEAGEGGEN
# MCL1 BIM primary: MCL1-BIM-BH3 interaction inhibition (human); inhibition, % at 10.9 µM; Q07820; AID 2057; actives 0.68% (n = 320,000); GST-MCL1 / FITC-Bim-BH3 fluorescence polarization;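 active = inhibition above the mean inhibition of all tested compounds plus 3 SD, set per campaign, cut at about 40% in these data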;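 note: 0% = DMSO wells and 100% = unlabeled Bim-BH3 peptide control; higher means more loss of mP so more displacement of Bim peptide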
# Mcl1 Noxa PPI: disrupts binding of human Mcl-1 to Noxa peptide. TR-FRET Mcl-1/Noxa peptide binding, 2 h. inhibition, % at 21.7 µM. actives 1.5% (n = 220,000). AID 1022;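 active = compounds that cut the protein-peptide binding signal by more than 50% relative to plate controls in a single-dose test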;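 note: His-tagged Mcl-1 with rhodamine Noxa BH3 peptide and terbium anti-His antibody; 0% = Mcl-1 plus Noxa peptide wells and 100% = peptide-only wells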
# Mcl1 Bid PPI: Mcl-1/Bid interaction inhibition; Q07820; TR-FRET Mcl-1/Bid-Dy647 peptide binding, 1536-well; inhibition, % at 21.7 µM; actives 0.97% (n = 220,000); AID 1021;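 active = compounds that cut the binding signal by more than half at the single screening dose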;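 note: His-tagged Mcl-1 with europium anti-His antibody binding Bid BH3 peptide; 0% = Mcl-1 plus peptide wells and 100% = peptide-only wells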
# Active calls of the source: *; nt = no result given. Sampled rows, rich in hits. Any-hit rate of the full collection: about 2.5%.
SMILES,Mcl-1 Bim block,14-3-3 Bad inh,MCL1 BIM primary,Mcl1 Noxa PPI,Mcl1 Bid PPI
O=C(C1CCCN(Cc2ccccc2)C1)N1CCc2ccccc2C1 (configuration not stated),-2,78*,1,19,43
CCN(CC)c1ccc(NC(=O)C2CC3CCC2C3)cc1 (configuration not stated),0,12,7,67*,9
COCCCOc1ccnc(CS(=O)c2nc3ccccc3[nH]2)c1C (configuration not stated),nt,nt,23,nt,nt
Cc1cc(C2=NNC(=NC3CC3)SC2)c(C)n1Cc1ccco1,61*,-4,3,19,-39
C/C(=N/O)c1ccc2c(c1)OCCOCCOc1cc(/C(C)=N/O)ccc1OCCOCCO2,0,24,2,59*,21
COCCn1c(N)c(C(=S)NC(=O)c2cccs2)c(=O)[nH]c1=O,nt,7,7,70*,-6
O=[N+]([O-])c1ccccc1-c1ccc(C(=S)N2CCN(c3ccccc3)CC2)o1,nt,-6,13,-29,-33
COc1ccc(C(CC(=O)N2CCOCC2)c2c(OC)cc(OC)c3c(-c4ccccc4)cc(=O)oc23)cc1 (configuration not stated),nt,27,21,54*,-18
COc1ccc(/C=C(\C#N)C(=O)Nc2cc(C)c(Cl)cc2OC)cc1O,nt,64,-5,71*,10
CCN1CCN(c2nc(-c3ccncc3)nc3ccccc23)CC1,5,10,6,51*,-15
CCOC(=O)c1c(NS(=O)(=O)c2ccc(Br)cc2)sc2c1CCC2,-4,0,10,51*,-17
CCN(CC)S(=O)(=O)c1ccc(N2CCOCC2)c(NC(=O)c2c3c(nc4ccccc24)CCC3)c1,-2,-5,24,91*,20
COc1ccc(OC)c(C2C3CN(C(C)C)CC=C3C(C#N)=C(N)C2(C#N)C#N)c1 (configuration not stated),-5,1,96*,3,-34
COc1cc(OC)cc(-c2n[nH]c(=S)n2-c2ccc3c(c2)OCCO3)c1,-5,-2,-16,51*,-29
Cc1nc(NC(=O)CC(C)C)sc1-c1csc(Nc2ccc(Cl)cc2)n1,64*,19,-9,44,4
Cc1cccc(N=C2NC(=O)/C(=C/C=C/c3ccco3)S2)c1,-5,2,-16,106*,31
CCc1ccc(NC(=O)Cn2nc(C(F)(F)F)c3c2CCC3)cc1,-3,14,2,11,54*
O=C(/C=C/c1ccc(NC(=O)c2ccccc2-c2ccccc2C(=O)O)cc1)c1ccccc1,nt,nt,-7,nt,nt
Brc1ccc(CN2C3=NCCCN3c3ccccc32)cc1,-3,-4,5,16,-16
Cc1nn(CC(=O)Nc2ccc3c(c2)nc2n3CCN(C3CCCCC3)C2)c(=O)c2ccccc12,2,51,27,70*,-7
O=c1cc(CSc2nnc(Nc3ccccc3F)s2)nc2sccn12,2,-4,6,6,-32
CCN1CCN(c2ccc(NC(=O)c3ccco3)cc2)CC1,nt,nt,-2,nt,nt
N#Cc1ccsc1NC(=O)c1cccc([N+](=O)[O-])c1,0,-8,10,54*,-29
CC1(C)CC(=O)c2c(O)cc(OCc3ccc([N+](=O)[O-])cc3)cc2O1,0,-4,8,8,-9
Cc1csc(SCC(=O)N2CCN(S(=O)(=O)c3ccccc3)CC2)n1,2,5,-4,-6,-8
SMILES,Mcl-1 Bim block,14-3-3 Bad inh,MCL1 BIM primary,Mcl1 Noxa PPI,Mcl1 Bid PPI
CN(C)C(=O)CN1CCN(c2nc3nonc3nc2N2CCCCC2)CC1,-4,-4,2,4,-19
Cc1ccc(NC(=O)[C@@H]2CCC(=O)N2C2OC(=O)c3ccccc32)cc1Cl (some centres not stated),nt,nt,2,nt,nt
COc1ccc(/C=C(\NC(=O)c2ccc(Cl)cc2)C(=O)NCC2CCCO2)cc1OC (configuration not stated),nt,nt,-6,nt,nt
CCn1ncc(/C=N/NS(=O)(=O)c2ccc(Cl)cc2)c1C,-4,-17,1,20,-64
Nc1nc(-c2ccc(C(=O)O)cc2)cs1,0,-6,-4,8,-8
COc1ccc(C(=O)N/N=C/c2ccc(OC(=O)c3cccc4ccccc34)c([N+](=O)[O-])c2)cc1,-8,18,13,51*,10
COC(=O)c1[nH]c2cc(OC)ccc2c1N=CN(C)C,nt,-9,-5,15,-31
Cc1ccc(Cn2c(O)c(N=NC(=S)Nc3ccccc3F)c3ccccc32)cc1,-4,-16,12,-28,-59
Clc1ccc(Cl)c(OCCCCN2CCCCC2)c1,nt,nt,14,nt,nt

# Source: PubChem
